Measurements published in PubChem BioAssay (Tox21).
Several values for one entry are separate records, joined by “and”; a condition that tells them apart may be missing. Identical values can stand only once. Inconclusive results are not listed. A call without a number means that no potency is given here. Where a structure was tested more than once in an assay, its records may differ in their call. Activity calls are given as the source filed them. Unless noted, calls follow the shape of the dose curve; as a rule, active = well fitted curve in the direction sought with a large enough effect in the repeat runs; inconclusive = weak or mixed curves; inactive = no such curve, though single readings can be large; an effect the other way counts as inactive or inconclusive.

Columns and labels:
[1] = qHTS assay to identify aromatase inhibitors - cell viability counter screen (AID 743084); details: MCF-7 aro ERE viability, CellTiter-Fluor, 24 h; series mostly up to 70.3 µM;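 also: cells stimulated with testosterone during compound exposure; nearly all actives have a fitted effect of over 55% in size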; also: potency is read from the fitted curve at half-maximal effect
[2] = biological target: Aryl hydrocarbon receptor (Homo sapiens) (UniProt P35869); assay: qHTS assay to identify small molecule that activate the aryl hydrocarbon receptor (AhR) signaling pathway (AID 743085); details: HepG2 AhR-luc (HG2L7.5c1), luciferase, 24 h; series mostly up to 70.3 µM; also: nearly all actives have a fitted effect of over 15% in size; also: potency is read from the fitted curve at half-maximal effect;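 as to activation: HG2L7.5c1 human HepG2 liver cells with stably integrated DRE-driven firefly reporter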
Outline: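 Steps: seed HepG2-AhR-luc cells; allow 5 h at 37C; pin-transfer test compound or vehicle; incubate 24 h at 37C; add viability dye (30 min, 37C) and read fluorescence; add luciferase substrate (30 min, RT) and read luminescence.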

[3] = qHTS assay to identify small molecule that activate the aryl hydrocarbon receptor (AhR) signaling pathway - cell viability counter screen (AID 743086); details: HepG2-AhR-luc viability, CellTiter-Fluor, 24 h; series mostly up to 70.3 µM; also: nearly all actives have a fitted effect of over 45% in size; also: potency is read from the fitted curve at half-maximal effect
Outline: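 HepG2-AhR-luc (HG2L7.5c1) cells, 4000/well, were preincubated 5 h at 37C, exposed to compound in qHTS format for 24 hr at 37C, then given CellTiter-Fluor for 30 min; viability was read as fluorescence in the reporter wells.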

[4] = qHTS assay to identify small molecule antagonists of the peroxisome proliferator-activated receptor gamma (PPARg) signaling pathway - cell viability counter screen (AID 743194); details: PPARg-bla HEK293H viability, CellTiter-Glo luminescence, 17 h; Potency: co-treated with 50 nM rosiglitazone unless noted; series mostly up to 62.6 µM; also: nearly all actives have a fitted effect of over 55% in size; also: potency is read from the fitted curve at half-maximal effect
Outline: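 PPARg-UAS-bla HEK293H cells were plated, rested 5 h at 37 C, then treated with compounds plus rosiglitazone (50 nM final) for 17 h at 37 C; viability was then read by CellTiter-Glo luminescence after 30 min at room temperature.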

[5] = qHTS assay for small molecule agonists of the antioxidant response element (ARE) signaling pathway (AID 743202; active = well fitted activation curve with a large enough effect in the signal ratio in the repeat runs, not every such curve was filed as active; the % refers to the signal ratio; also: potency is read from the fitted curve at half-maximal effect); details: HepG2 ARE-bla reporter, beta-lactamase FRET, 16 h; series mostly up to 73.3 µM
Outline: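 Steps: seed ARE-bla HepG2 cells (2,000/well); incubate 5 h at 37 C; add compounds by pin tool; incubate 16 h at 37 C; add FRET substrate; read fluorescence after 2 h at RT.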

[6] = qHTS assay for small molecule agonists of the antioxidant response element (ARE) signaling pathway - cell viability counter screen (AID 743203; calls by dose curve; also: nearly all actives have a fitted effect of over 55% in size; also: potency is read from the fitted curve at half-maximal effect); details: ARE-bla HepG2 viability, CellTiter-Glo luminescence, 16 h; series mostly up to 73.3 µM
Outline: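 ATP content via CellTiter-Glo luminescence served as the viability measure. Cells: ARE-bla HepG2, 2,000 per well. Exposure: 16 hrs, 37C/5% CO2.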

[7] = qHTS assay for small molecule activators of the heat shock response signaling pathway - cell viability counter screen (AID 743209); details: HSE-bla HeLa viability, CellTiter-Glo luminescence, 5 h; series mostly up to 62.6 µM; also: nearly all actives have a fitted effect of over 50% in size; also: potency is read from the fitted curve at half-maximal effect
Outline: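 Compounds dissolved in DMSO were added to overnight-plated HSE-bla HeLa cells and left 5 h at 37 C. Cell viability was quantified by luminescence using CellTiter-Glo.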

[8] = qHTS assay for small molecule activators of the heat shock response signaling pathway (AID 743210; active = well fitted activation curve with a large enough effect in the signal ratio in the repeat runs, with a control signal flat, not every such curve was filed as active; the % refers to the signal ratio;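 also: HeLa cells with beta-lactamase reporter driven by heat shock elements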); details: HeLa HSE-bla reporter, beta-lactamase ratio, 5 h; series mostly up to 62.6 µM
Outline: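 Activation of heat shock element-controlled beta-lactamase expression is measured in HeLa cells by LiveBLAzer FRET fluorescence, with compound exposure lasting 5 h at 37 C and substrate loading 2.5 h at room temperature.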

[9] = biological target: Peroxisome proliferator-activated receptor gamma (Homo sapiens) (UniProt P37231); assay: qHTS assay to identify small molecule agonists of the peroxisome proliferator-activated receptor gamma (PPARg) signaling pathway (AID 743094; active = well fitted activation curve with a large enough effect in the signal ratio in the repeat runs, not every such curve was filed as active; the % refers to the signal ratio); details: HEK293H PPARg-UAS-bla, beta-lactamase FRET ratio, 17 h; series mostly up to 57 µM
Outline: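 Agonism was assessed in a beta-lactamase reporter system, HEK293H cells with a stably integrated UAS-bla construct under PPARg control; the 17 h treatment at 37C preceded a 1 h room-temperature FRET substrate read.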

[10] = biological target: Peroxisome proliferator-activated receptor gamma (Homo sapiens) (UniProt P37231); assay: qHTS assay to identify small molecule antagonists of the peroxisome proliferator-activated receptor gamma (PPARg) signaling pathway (AID 743191; calls by dose curve; also: nearly all actives have a fitted effect of over 30% in size); details: HEK293H PPARg-UAS-bla, beta-lactamase ratio, antagonist, 17 h; series mostly up to 62.6 µM
Outline: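 GeneBLAzer PPARg UAS-bla HEK293H cells carrying a UAS-driven beta-lactamase reporter were plated at 3000 cells/well, preincubated 5 h at 37C, then given compound for 17 h at 37C; LiveBLAzer B/G FRET substrate was read after 1 h at room temperature.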

Chain of Aryl hydrocarbon receptor (Homo sapiens) (P35869 whole entry, looked up): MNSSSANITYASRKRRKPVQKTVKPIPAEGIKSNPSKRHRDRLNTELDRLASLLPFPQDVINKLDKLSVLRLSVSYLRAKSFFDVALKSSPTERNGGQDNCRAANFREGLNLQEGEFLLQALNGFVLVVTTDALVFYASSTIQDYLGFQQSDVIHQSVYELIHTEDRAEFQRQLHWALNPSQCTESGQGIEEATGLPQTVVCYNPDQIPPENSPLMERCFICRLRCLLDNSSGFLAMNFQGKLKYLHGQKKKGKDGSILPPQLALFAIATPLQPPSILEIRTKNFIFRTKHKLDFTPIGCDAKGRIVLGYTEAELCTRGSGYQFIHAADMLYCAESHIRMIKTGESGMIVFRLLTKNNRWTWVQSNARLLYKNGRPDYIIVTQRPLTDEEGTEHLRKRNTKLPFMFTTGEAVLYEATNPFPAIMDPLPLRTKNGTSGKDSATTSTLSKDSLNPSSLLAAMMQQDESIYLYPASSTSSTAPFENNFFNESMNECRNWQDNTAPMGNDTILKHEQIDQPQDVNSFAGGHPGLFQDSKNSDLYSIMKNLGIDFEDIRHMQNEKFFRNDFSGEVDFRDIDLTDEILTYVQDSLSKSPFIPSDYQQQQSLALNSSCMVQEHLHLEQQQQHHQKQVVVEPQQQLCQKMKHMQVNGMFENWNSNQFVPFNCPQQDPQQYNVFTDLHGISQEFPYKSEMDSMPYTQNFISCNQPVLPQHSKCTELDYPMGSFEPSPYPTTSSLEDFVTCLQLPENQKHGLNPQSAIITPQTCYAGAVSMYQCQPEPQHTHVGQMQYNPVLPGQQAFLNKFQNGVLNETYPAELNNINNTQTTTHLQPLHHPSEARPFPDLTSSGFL
Chain of Peroxisome proliferator-activated receptor gamma (Homo sapiens) (P37231 whole entry, looked up): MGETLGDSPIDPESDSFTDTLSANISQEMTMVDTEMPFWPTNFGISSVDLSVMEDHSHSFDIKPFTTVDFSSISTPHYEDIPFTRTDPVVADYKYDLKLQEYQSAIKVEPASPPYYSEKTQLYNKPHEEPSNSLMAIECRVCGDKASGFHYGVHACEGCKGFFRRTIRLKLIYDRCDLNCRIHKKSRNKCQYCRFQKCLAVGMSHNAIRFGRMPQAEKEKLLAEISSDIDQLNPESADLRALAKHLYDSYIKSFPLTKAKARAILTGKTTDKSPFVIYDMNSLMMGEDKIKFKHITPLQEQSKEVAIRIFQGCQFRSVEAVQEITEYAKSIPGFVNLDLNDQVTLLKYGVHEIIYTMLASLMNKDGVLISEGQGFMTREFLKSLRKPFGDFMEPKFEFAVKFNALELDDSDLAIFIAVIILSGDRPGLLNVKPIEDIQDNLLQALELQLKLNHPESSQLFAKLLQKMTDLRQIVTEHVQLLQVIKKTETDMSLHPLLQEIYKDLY

SMILES	Potency [1]	Potency [2]	Potency [3]	Potency [4]	Potency [5]	Potency [6]	Potency [7]	Potency [8]	Potency [9]	Potency [10]
Cl	inactive	inactive	inactive	inactive	inactive	inactive	inactive	inactive		
CS(=O)(=O)NC(=O)c1cc(Oc2ccc(C(F)(F)F)cc2Cl)ccc1[N+](=O)[O-]	inactive	inactive	inactive	inactive		inactive	inactive	inactive	inactive	
CC(C)Nc1ccc(Nc2ccccc2)cc1	30.5 µM (active) and 54.5 µM (active)	inactive and 2.17 µM (active)			27.3 µM (active)	inactive	inactive			
CC(C)=CC1C(C(=O)OCc2cccc(Oc3ccccc3)c2)C1(C)C (stereo not drawn)	inactive	inactive	inactive	inactive	inactive	inactive	inactive	inactive		
ClCC(Cl)CCl			inactive	inactive	inactive	inactive	inactive	inactive		
ClC(Cl)(Cl)c1ccccc1	inactive	inactive	inactive	inactive	inactive	inactive	inactive	inactive		
CCN(CC)C(=O)C(C)Oc1cccc2ccccc12 (stereo not drawn)	inactive	54.9 µM (active) and 30.6 µM (active)		inactive	inactive	inactive	inactive	inactive	inactive	inactive
CC(C)(c1ccccc1)c1ccc(O)cc1	48.2 µM (active)	inactive				60.6 µM (active)	inactive	inactive	inactive	inactive
Oc1ccc(Cl)cc1Cc1ccccc1	inactive and 30.6 µM (active) and 49.2 µM (active)	inactive	inactive			68.6 µM (active) and 55.1 µM (active)	54.9 µM (active) and 45.4 µM (active) and inactive		inactive	
Cc1cccc(N=Nc2ccc(N(C)C)cc2)c1		13.9 µM (active) and 9.69 µM (active)		inactive		inactive	inactive		inactive	
[Cl-].[Cl-].[Cl-].[Fe+3]	inactive	inactive	inactive	inactive	inactive	inactive	inactive	inactive		
O=C(O)c1nn(Cc2ccc(Cl)cc2Cl)c2ccccc12	inactive	inactive	inactive	inactive	54.1 µM (active)	inactive	inactive	inactive		
C=CC(=O)OCC(CC)(COC(=O)C=C)COC(=O)C=C	6.28 µM (active) and 6.86 µM (active)	inactive	31.5 µM (active) and 27.3 µM (active)	28.3 µM (active) and 9.77 µM (active)		inactive and 61.1 µM (active)	3.56 µM (active) and 1.55 µM (active)			
CCCCCCCC[N+](C)(CCCCCCCC)CCCCCCCC	17.2 µM (active) and 4.86 µM (active) and 27.3 µM (active)	inactive	inactive and 24.3 µM (active)	7.75 µM (active) and 3.47 µM (active) and 5.49 µM (active)		12.2 µM (active) and 19.4 µM (active) and 8.63 µM (active)	13.8 µM (active) and 4.37 µM (active)			
